We go through eight compounds from PubChem BioAssay (NCI).

Compounds without any hit were thinned out: in the full panel of roughly 83,000, 20% have a hit.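 Single-dose data. Exposure time 48 hours. Values below 10 considered active.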 Values without a mark were called inactive. Activity calls are given as the source filed them.

Test systems include DU-145 prostate; K-562 leukemia; MALME-3M melanoma; MDA-MB-231 breast; RXF 393 renal; SF-268 CNS; SF-295 CNS; SF-539 CNS; UACC-257 melanoma; M14 melanoma; HCT-15 colon; HT29 colon; SNB-75 CNS; SNB-19 CNS; U251 CNS; PC-3 prostate; SK-MEL-5 melanoma; UACC-62 melanoma; LOX IMVI melanoma; SK-MEL-28 melanoma.
Holding throughout (assay): NCI-60 one-dose screen, 48 h (100 = growth as untreated, 0 = no growth, -100 = all killed)
Details in all cases: 10 µM unless noted

On to `N#Cc1c(-c2ccccc2)nc(SCc2nnc(-c3ccc(Cl)cc3)o2)[nH]c1=O`, for which the growth is 108% with DU-145 prostate; 84.1% in the assay on K-562 leukemia; 88.9% in the assay on MALME-3M melanoma; 103% in the assay with MDA-MB-231 breast; 106% in the assay on RXF 393 renal; 100% in the assay with SF-268 CNS. Besides, the growth was 89.5% with SF-295 CNS; 104% with SF-539 CNS; 94.7% with UACC-257 melanoma; 92.1% in the assay with M14 melanoma; 101% with HCT-15 colon; 94.1% in the assay with HT29 colon. Moreover, the growth with SNB-75 CNS was 93.9%; in the assay on SNB-19 CNS it was 100%; in the assay with U251 CNS it was 81%; in the assay with PC-3 prostate it was 61.5%; with SK-MEL-5 melanoma, 99.5%; in the assay on UACC-62 melanoma, 98.5%. The growth was 94.1% in the assay with LOX IMVI melanoma and 110% in the assay with SK-MEL-28 melanoma.

As for `CNCc1cccc2c1OCCOCCOCCNS(=O)(=O)c1ccc(cc1)-c1cnc(N)c(n1)C(=O)N2`, the growth in the assay with DU-145 prostate was 21.1%; with K-562 leukemia it was 9.35% (active); in the assay on MALME-3M melanoma it was 29.9%; with MDA-MB-231 breast, 30.4%; in the assay on RXF 393 renal it was -11.5% (active); with SF-268 CNS it was 35.7%. Besides, the growth is 70.3% with SF-295 CNS; 7.45% (active) in the assay with SF-539 CNS; 61.3% in the assay on UACC-257 melanoma; 26% in the assay on M14 melanoma; 89.8% in the assay on HCT-15 colon; 12.4% with HT29 colon. The growth in the assay on SNB-75 CNS was 65.4%; in the assay with SNB-19 CNS, 18.2%; with U251 CNS, 14.1%; with PC-3 prostate it was 20.1%; in the assay with SK-MEL-5 melanoma, 77%; with UACC-62 melanoma it was 23.2%. Besides, the growth in the assay with LOX IMVI melanoma is 2.85% (active); with SK-MEL-28 melanoma, 51%.

Consider `O=S(=O)(Nc1cc(Sc2cccc3cccnc23)c(O)c2ccccc12)c1ccccc1`, for which the growth in the assay with DU-145 prostate is 15%; in the assay with K-562 leukemia, -16.8% (active); in the assay on MALME-3M melanoma it was 0.404% (active); with MDA-MB-231 breast, 25.1%; in the assay with RXF 393 renal, 28.7%; with SF-268 CNS it was 8.28% (active). For the same compound, the growth with SF-295 CNS was 21.7%; with SF-539 CNS, -9.98% (active); in the assay with UACC-257 melanoma, -9.38% (active); in the assay with M14 melanoma it was -16.5% (active); with HCT-15 colon, 12.2%; with HT29 colon it was -35.8% (active). In addition, the growth with SNB-75 CNS is 65.9%; with SNB-19 CNS, 43.4%; in the assay with U251 CNS it was 6.77% (active); in the assay with PC-3 prostate, 20.9%; in the assay on SK-MEL-5 melanoma, -25.2% (active); in the assay with UACC-62 melanoma, -40.1% (active). In addition, the growth is -50.2% (active) with LOX IMVI melanoma and 0.27% (active) in the assay on SK-MEL-28 melanoma.

Regarding `COc1ccc(NC(=O)Nc2ccc(OCCCCCC(=O)NO)cc2)cc1`, the growth in the assay with DU-145 prostate was 106%; in the assay on K-562 leukemia it was 88.3%; in the assay with MALME-3M melanoma it was 97.5%; in the assay with MDA-MB-231 breast, 105%; in the assay on RXF 393 renal, 98.3%; in the assay with SF-268 CNS, 101%. For the same compound, the growth in the assay on SF-295 CNS was 109%; in the assay on SF-539 CNS, 103%; with UACC-257 melanoma, 73.4%; with M14 melanoma, 95.3%; with HCT-15 colon, 117%; in the assay with HT29 colon, 88.8%. The growth is 93.2% in the assay on SNB-75 CNS; 102% in the assay with SNB-19 CNS; 101% with U251 CNS; 97.8% with PC-3 prostate; 104% with SK-MEL-5 melanoma; 89.4% in the assay on UACC-62 melanoma. Also, the growth in the assay on LOX IMVI melanoma is 96.4%; in the assay with SK-MEL-28 melanoma, 103%.

For `CC1(C)NCCC[C@]2(C)[C@H]3CC[C@H]4[C@H]5[C@H](C(=O)/C=C/c6cccnc6)CCC[C@]5(CO)CC[C@@]4(C)[C@]3(C)CC[C@@H]12`, the growth is 66.6% in the assay on DU-145 prostate; -3.12% (active) in the assay with K-562 leukemia; 85.7% with MALME-3M melanoma; 67.4% with MDA-MB-231 breast; 66.2% with RXF 393 renal; 72.9% in the assay with SF-268 CNS. Further, the growth is 84.3% with SF-295 CNS; 81.4% in the assay with SF-539 CNS; 86.5% in the assay on UACC-257 melanoma; 85.8% with M14 melanoma; 33.5% in the assay with HCT-15 colon; 3.84% (active) in the assay on HT29 colon. In addition, the growth with SNB-75 CNS is 75.8%; in the assay on SNB-19 CNS it was 72.2%; in the assay with U251 CNS, 11%; in the assay on PC-3 prostate, 59.4%; in the assay with SK-MEL-5 melanoma, 87%; with UACC-62 melanoma, 96.7%. In addition, the figures for the growth in the assay on LOX IMVI melanoma and in the assay with SK-MEL-28 melanoma were 13% and 93.6%, respectively.

With `O=C(CSc1nnc(-c2cc(-c3ccccc3)nc3ccccc23)n1-c1ccccc1)Nc1ccc(C(=O)/C=C/c2ccc(Cl)cc2)cc1`, the growth with DU-145 prostate is 94.6%; in the assay with K-562 leukemia, 65.8%; in the assay with MALME-3M melanoma, 99.5%; in the assay on MDA-MB-231 breast, 78.5%; in the assay with RXF 393 renal, 103%; in the assay on SF-268 CNS, 94.4%. Further, the growth in the assay with SF-295 CNS was 97.9%; with SF-539 CNS, 96.7%; with UACC-257 melanoma it was 103%; in the assay with M14 melanoma, 92.6%; in the assay on HCT-15 colon, 73.5%; in the assay with HT29 colon, 76.2%. In addition, the growth was 97.3% with SNB-75 CNS; 101% in the assay on SNB-19 CNS; 93.9% in the assay on U251 CNS; 81% with PC-3 prostate; 91.4% in the assay on SK-MEL-5 melanoma; 67.9% in the assay on UACC-62 melanoma. Moreover, the growth in the assay on LOX IMVI melanoma is 94.3%; in the assay on SK-MEL-28 melanoma, 99.8%.

In the case of `Cc1ccc2c(-n3nc(C#N)c(C#N)c3N)cc(=O)[nH]c2c1`, the growth was 94% with DU-145 prostate; 76% with K-562 leukemia; 78.2% with MALME-3M melanoma; 85.5% in the assay with MDA-MB-231 breast; 100% with RXF 393 renal; 94.4% in the assay on SF-268 CNS. The growth was 94% in the assay on SF-295 CNS; 89.8% with SF-539 CNS; 87.9% in the assay with UACC-257 melanoma; 84.9% in the assay with M14 melanoma; 87.9% in the assay on HCT-15 colon; 93.7% with HT29 colon. Also, the growth in the assay on SNB-75 CNS is 110%; in the assay on SNB-19 CNS, 88.6%; with U251 CNS, 86.4%; with PC-3 prostate, 71.1%; with SK-MEL-5 melanoma, 93.5%; in the assay on UACC-62 melanoma, 80.2%. Also, the growth was 81% with LOX IMVI melanoma and 94.1% in the assay with SK-MEL-28 melanoma.

Turning to `CC1=C(C(=O)Nc2nc(-c3ccc(Cl)cc3)cs2)[C@H](c2ccc(O)cc2)NC(=O)N1`, the growth in the assay on DU-145 prostate was 98%; in the assay with K-562 leukemia, 96.8%; in the assay on MALME-3M melanoma, 99.6%; with MDA-MB-231 breast it was 90.2%; in the assay on RXF 393 renal, 104%; in the assay with SF-268 CNS, 87.1%. The growth in the assay on SF-295 CNS is 95.7%; in the assay with SF-539 CNS, 99.3%; in the assay on UACC-257 melanoma it was 105%; in the assay with M14 melanoma it was 98.1%; in the assay on HCT-15 colon, 102%; in the assay with HT29 colon, 100%. The growth in the assay on SNB-75 CNS is 74.3%; with SNB-19 CNS it was 107%; with U251 CNS, 93.4%; in the assay on PC-3 prostate, 84.4%; with SK-MEL-5 melanoma, 99.8%; in the assay with UACC-62 melanoma it was 88.8%. The values for the growth with LOX IMVI melanoma and in the assay on SK-MEL-28 melanoma were 95.1% and 115%, respectively.
